Assay outcomes: PubChem BioAssay, National Center for Advancing Translational Sciences (NCATS)
This is a sample that favours compounds with a hit; in the whole collection about 12% have one here.
G9a block: G9a (human) methyltransferase inhibition; 8.8% of 350,000 active; Q96KQ7; G9a H3K9 monomethylation, AlphaScreen, 2 h; Potency, µM (highest dose often 102 µM), actives largely listed as inhibitors; also: nearly all actives have a fitted effect of over 75% in size
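G9a (20 nM) preincubated 15 min RT with compounds, then 500 nM biotinylated H3K9 peptide and 20 uM SAM added; 2 h RT reaction. Monomethyl-H3K9 product detected by AlphaScreen with anti-H3K9me1 antibody, streptavidin donor and anti-rabbit IgG acceptor beads.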
BAZ2B inh: BAZ2B (human) inhibition. Potency, µM (titrated, usually from 114 µM), actives largely listed as inhibitors. Q9UIF8. AlphaScreen BAZ2B-H3K14Ac peptide displacement. 4.4% of 360,000 active; also: nearly all actives have a fitted effect of over 60% in size
Target sequence (Q9UIF8 whole entry, looked up): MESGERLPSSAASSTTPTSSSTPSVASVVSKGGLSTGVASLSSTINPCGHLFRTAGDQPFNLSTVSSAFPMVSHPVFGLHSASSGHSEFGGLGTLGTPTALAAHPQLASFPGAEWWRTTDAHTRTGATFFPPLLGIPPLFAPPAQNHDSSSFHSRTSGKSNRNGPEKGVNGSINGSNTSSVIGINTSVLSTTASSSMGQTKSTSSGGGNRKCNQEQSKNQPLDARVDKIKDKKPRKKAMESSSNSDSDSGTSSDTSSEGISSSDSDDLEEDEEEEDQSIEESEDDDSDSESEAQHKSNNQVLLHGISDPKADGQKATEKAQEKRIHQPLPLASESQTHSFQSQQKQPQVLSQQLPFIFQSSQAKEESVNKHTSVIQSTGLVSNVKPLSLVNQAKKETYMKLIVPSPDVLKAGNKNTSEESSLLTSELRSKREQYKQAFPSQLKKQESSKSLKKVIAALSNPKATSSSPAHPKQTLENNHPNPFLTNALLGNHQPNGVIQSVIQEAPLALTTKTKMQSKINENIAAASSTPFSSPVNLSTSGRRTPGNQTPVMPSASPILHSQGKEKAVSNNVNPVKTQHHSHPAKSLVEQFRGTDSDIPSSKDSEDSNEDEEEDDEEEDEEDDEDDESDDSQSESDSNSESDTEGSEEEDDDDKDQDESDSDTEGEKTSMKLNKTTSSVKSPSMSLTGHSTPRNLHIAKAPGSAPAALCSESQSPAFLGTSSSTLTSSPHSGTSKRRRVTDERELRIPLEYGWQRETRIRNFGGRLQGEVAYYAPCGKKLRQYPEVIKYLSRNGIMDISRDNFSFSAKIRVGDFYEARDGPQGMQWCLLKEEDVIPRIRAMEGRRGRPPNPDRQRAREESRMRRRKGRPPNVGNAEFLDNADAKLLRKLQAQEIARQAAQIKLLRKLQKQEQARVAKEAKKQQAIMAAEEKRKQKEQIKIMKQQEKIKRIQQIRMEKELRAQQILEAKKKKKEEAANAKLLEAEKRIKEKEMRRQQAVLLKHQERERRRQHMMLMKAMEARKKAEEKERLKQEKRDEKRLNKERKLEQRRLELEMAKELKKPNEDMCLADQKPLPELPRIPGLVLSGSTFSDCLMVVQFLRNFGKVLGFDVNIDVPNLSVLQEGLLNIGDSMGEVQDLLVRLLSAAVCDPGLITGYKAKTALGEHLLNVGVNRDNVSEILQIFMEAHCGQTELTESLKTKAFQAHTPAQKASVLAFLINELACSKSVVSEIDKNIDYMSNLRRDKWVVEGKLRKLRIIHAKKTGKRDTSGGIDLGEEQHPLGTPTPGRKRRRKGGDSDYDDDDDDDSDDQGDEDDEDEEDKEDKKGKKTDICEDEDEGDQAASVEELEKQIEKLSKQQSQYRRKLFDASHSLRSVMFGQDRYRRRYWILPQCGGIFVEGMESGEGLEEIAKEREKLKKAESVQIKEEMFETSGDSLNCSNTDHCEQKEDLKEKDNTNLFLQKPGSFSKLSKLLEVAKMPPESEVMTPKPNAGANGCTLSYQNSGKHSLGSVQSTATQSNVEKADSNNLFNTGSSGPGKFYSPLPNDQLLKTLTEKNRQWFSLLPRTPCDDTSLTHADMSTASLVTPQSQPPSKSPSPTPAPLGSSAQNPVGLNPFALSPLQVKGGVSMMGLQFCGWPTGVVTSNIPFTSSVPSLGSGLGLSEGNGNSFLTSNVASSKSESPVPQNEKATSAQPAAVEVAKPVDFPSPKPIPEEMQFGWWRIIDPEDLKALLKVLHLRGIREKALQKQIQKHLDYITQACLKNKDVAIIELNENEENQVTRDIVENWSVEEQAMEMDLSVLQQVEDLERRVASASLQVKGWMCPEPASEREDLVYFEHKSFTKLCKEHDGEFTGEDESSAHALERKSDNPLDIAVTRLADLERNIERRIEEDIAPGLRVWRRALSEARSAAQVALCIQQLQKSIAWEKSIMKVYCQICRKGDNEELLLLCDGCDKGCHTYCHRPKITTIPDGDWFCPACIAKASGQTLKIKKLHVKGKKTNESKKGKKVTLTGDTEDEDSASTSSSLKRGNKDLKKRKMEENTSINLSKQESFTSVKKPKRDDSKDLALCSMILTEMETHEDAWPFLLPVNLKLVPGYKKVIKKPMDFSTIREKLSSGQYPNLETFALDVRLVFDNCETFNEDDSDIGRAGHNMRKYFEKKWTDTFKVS
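In this displacement format the biotinylated H3(5-23) peptide acetylated at Lys14 serves as ligand at 50 nM, with BAZ2B at 50 nM in PBS pH 7.4 containing 0.01% Tween-20. Donor and acceptor beads are 10 ug/mL final.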
JMJD2A Tudor: inhibitors of human JMJD2A Tudor domain; O75164; AlphaScreen JMJD2A-Tudor / H3K4me3 peptide binding; Potency, µM (highest dose often 114 µM), most hits filed as inhibitors; 4.4% of 390,000 active; AID 504339; also: nearly all actives have a fitted effect of over 50% in size
Sfp inh: inhibitors of Bacillus subtilis Sfp phosphopantetheinyl transferase. Potency, µM, usual class: inhibitors. 3.5% of 310,000 active. Biochemical Sfp PPTase activity, qHTS. AID 1490. Q9F4F7;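 also: the enzyme is Sfp with the accession as filed and its product quenches rhodamine fluorescence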
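Sfp 15 nM + cpd, 15 min RT; start w/ rhodamine-CoA 5 uM, BHQ-2-YbbR 12.5 uM (final); 50 mM Hepes pH 7.6, 10 mM MgCl2, 0.01% NP-40, 0.01% BSA; read 525/598 nm at 0 and 30 min.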
HP1b binding inh: inhibitors of HP1-beta chromodomain binding to methylated histone tails. AlphaScreen HP1-beta / biotin-H3K9me3 peptide binding. Potency, µM (highest dose often 114 µM), actives largely listed as inhibitors. 0.56% of 390,000 active; also: nearly all actives have a fitted effect of over 70% in size
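Compound inhibition of the preformed complex between 50 nM HP1-beta and 50 nM biotinylated H3K9me3 peptide was read by AlphaScreen. Buffer was PBS pH 7.4 with 0.01% Tween-20. Incubations ran 30 min at room temperature, with 10 ug/mL donor/acceptor beads.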
A number is an active result; 0 = inactive; ? = inconclusive; - = not tested or not shown; [ ] = dose if it differs, or a comment. Calls follow the shape of the dose curve; as a rule, active = well fitted curve in the direction sought with a large enough effect; inconclusive = small, poorly fitted or top-dose-only effect, or another doubt; inactive = no such curve, though single readings can be large; an effect the other way counts as inactive or inconclusive.

SMILES	G9a block	BAZ2B inh	JMJD2A Tudor	Sfp inh	HP1b binding inh
CCOC(=O)N1CCC(NC(=O)c2ccc3c(Cl)c4c(nc3c2)CCCC4)CC1	0	0	0	25µM	0
CC(=Nc1ccccc1O)c1sc2ccccc2c1O	?	?	?	0	0
O=C(Nc1ccc(Nc2ccccc2)cc1)c1ccccc1	-	-	?	-	0
CCCN1C(=O)/C(=C/c2ccc(C)o2)SC1=Nc1ccc(OCC)cc1	?	?	?	7.9µM	0
COc1ccc(Nc2c(-c3ccc(Cl)cc3)nc3cnccn23)cc1OC	13µM	45µM	56µM	-	0
O=C(COc1ccc([N+](=O)[O-])cc1)Nc1cc(S(=O)(=O)N2CCCCC2)ccc1N1CCCCC1	1.8µM	0	20µM	-	0
COc1ccc(CCn2c(-c3ccncc3)n[nH]c2=S)cc1OC	?	0	?	?	0
CC(=O)Nc1ccc(NC2=C(Cl)C(=O)c3ccccc3C2=O)cc1	0	0	0	0	0
COc1ccc(-c2csc3ncnc(N4CCN(c5ccc(OC)cc5)CC4)c23)cc1	-	10µM	31.6µM	0	?
CN1CCN(c2nc(-c3ccc(N(C)C)cc3)nc3ccccc23)CC1	-	-	-	50µM	-
COc1cc2c(cc1OC)CN(CC(=O)Nc1ccc(F)cc1)C(C(=O)O)C2 (stereo not drawn)	?	79.4µM	0	?	0
CCNC(=O)NC(=O)CSc1cccc(C(F)(F)F)c1	0	0	0	0	0
N#CC1=C(Nc2ccccc2)SC=C(c2ccccc2)N=C1N1CCOCC1	50µM	0	0	0	0
NCCCC[C@H]1CNC(=O)C(=O)N1CCC12CC3CC(CC(C3)C1)C2	0[12.7 µM]	0	0	0	0
CC(C)(C)OC(=O)NCCc1n[nH]c(=S)o1	-	0	?	79.4µM	0
Cc1sc2c(c1C)C(=O)NC(c1cccc(O)c1)N2 (stereo not drawn)	44.7µM	0	-	39.8µM	-
O=C(c1ccc(Cl)c(Cl)c1)N1CCC(=O)N(C(CO)Cc2ccccc2)CC1 (stereo not drawn)	-	-	35.5µM	-	0
Cc1noc(C)c1C(=O)N1CCc2ccccc21	0	0	0	0	0
Cc1cc(C)nc(N(C#N)S(=O)(=O)c2ccc(Br)cc2)n1	0	?	-	0	-
COc1ccc(-c2nc(CN3CCCCC3c3cccnc3)c(C)o2)c(F)c1 (stereo not drawn)	0	0	0	0	0
CCOC(=O)Cc1nc(-c2ccc(Cl)cc2)n[nH]1	0	0	0	0	0
Cc1ccc(-n2c(-c3cnccn3)n[nH]c2=S)cc1	7.94µM	79.4µM	8.91µM	56.2µM	0
COCCCNC(=O)/C=C/c1ccc(Cl)cc1Cl	0[0.501 µM]	0	0	0	0
CC(=O)NNC(=O)CN1C(=O)/C(=C/c2ccccc2)SC1=S	0	0	0	0	0
O=C(Cc1ccc(Cl)cc1)Nc1cccc(S(=O)(=O)N2CCCCC2)c1	0	0	0	-	0
SMILES	G9a block	BAZ2B inh	JMJD2A Tudor	Sfp inh	HP1b binding inh
COc1ccc([N+](=O)[O-])cc1NS(=O)(=O)Cc1ccccc1	0	0	0	0	0
O=C(/C=C/NNC(=O)c1ccc(Cl)cc1)c1ccccc1	?	?	?	0	0
O=C(N/N=C/C=C\c1ccco1)c1cccnc1	28µM	0	0	32µM	0
COc1ccc(C2CC(c3ccccc3)Oc3cc(OC)ccc32)cc1 (stereo not drawn)	-	-	40µM	?	?
CCOc1ccc(OCCNC2CCCC2)cc1	?	0	3.16µM	?	?
CN1CCN(S(=O)(=O)c2cccc(C(=O)Nc3cc(C(F)(F)F)ccc3N3CCCC3)c2)CC1	50µM	0	0	-	0
CCOc1ccc2oc(C(=O)Nc3ccc4c(c3)OCO4)c(C)c2c1	0	0	0	0	0
Cc1c(OC(C)C(=O)NCc2ccncc2)ccc2c3c(c(=O)oc12)CCC3 (stereo not drawn)	0	0	?	0	0
COc1cc(OC)cc(-c2sc3ccc(OC)cc3c2-c2ccc(OCCN3CCCCC3)cc2)c1	-	-	20µM	-	0
CCCn1cnc2cc(NCc3ccc(Br)cc3)ccc21	45µM	45µM	16µM	0	?
CC1CCN(C(=O)c2[nH]cnc2C(=O)NCc2ccc(CNC(=O)OC(C)(C)C)cc2)CC1	0[2.33 µM]	0	0	-	0
Cc1cc(C(=O)COC(=O)c2ccccc2O)c(C)n1CC1CCCO1 (stereo not drawn)	0	?	?	-	0
Cc1nc2ccc(NC(=S)N3CCCC3)cc2nc1C	-	0	0	0	0
O=c1cc(-c2ccccc2)nc(SCc2nc(-c3ccc(C(F)(F)F)cc3)no2)[nH]1	0	0	0	-	0
COc1ccc(N2CCN(C(=O)CCC(=O)N3CCOc4ccc(C)cc43)CC2)cc1	-	0	?	0	0
Cn1nc(C(F)(F)F)c(C(=O)Nc2ccc(F)cc2F)c1Sc1cccc(Cl)c1	0[0.0925 µM]	0	0	0	0
CCSc1nc(C(F)(F)F)cc(=O)n1-c1ccccc1	-	0	0	0	0
O=C(Nc1ccc(Cl)c(Cl)c1)Nc1ccccc1O	?	0	0	?	0
CCc1nc(N2CCCC(C)C2)c2oc3ccccc3c2n1 (stereo not drawn)	?	0	20µM	45µM	0
Cn1cccc1/C=C1\SC(=S)N(CC(=O)O)C1=O	0	0	0	0	0
O=C(O)/C=C\C(=O)Nc1ccc(F)c(F)c1F	40µM	0	0	0	0
CC(=O)Nc1sc(N)nc1-c1ccccc1	?	0	0	?	0
COc1c(O)cc2c(c1O)C1OC(CO)C(O)C(O)C1OC2=O (stereo not drawn)	0	0	0	-	0
COc1cccc(CNC(=O)COC(=O)CCCNC(=O)c2ccc(Cl)cc2)c1	0[12.7 µM]	0	0	-	0
O=C1CCC/C(=N/Nc2ccc(Cl)cc2)C1	4.5µM	45µM	45µM	20µM	?
SMILES	G9a block	BAZ2B inh	JMJD2A Tudor	Sfp inh	HP1b binding inh
FC(F)(F)c1cccc(NC(=S)N(CCCN2CCCC2)Cc2cccn2Cc2ccc(Cl)cc2)c1	45µM	0	?	56µM	0
Nc1ccc(SC(F)(F)F)cc1	50.1µM	0	0	0	0
COC(=O)/C=C/c1ccsc1NC(C)=O	?	0	0	50µM	0
CN(C)CCCN(Cc1ccccc1)C(=S)Nc1cccc(C(F)(F)F)c1	71µM	0	0	0	0
c1ccc(C2=NNC(=NCc3ccc4c(c3)OCO4)SC2)cc1	40µM	0	0	0	0
CN(C(=O)COC(=O)c1ccccc1Nc1ccccc1)c1c(N)n(Cc2ccccc2)c(=O)[nH]c1=O	14.1µM	0	0	-	0
Cc1ccc(C(=O)N(Nc2nc3ccccc3s2)C(=O)c2ccc(C)cc2)cc1	0	0	0	0	0
COC(=O)COc1ccc(-c2nccc(-c3ccc(Br)cc3)n2)cc1	0	0	16µM	0	0
COc1ccc(N2CCN(Cc3cc(OC)c(O)c([N+](=O)[O-])c3)CC2)cc1	7.1µM	50µM	1µM	?	16µM
